In experiment [1] the target is Vascular endothelial growth factor receptor 3 (Homo sapiens) (UniProt P35916). The note with it: at 10 µM.
The target in experiment [2] is Macrophage colony-stimulating factor 1 receptor (Homo sapiens) (UniProt P07333). The note with it: at 1 µM.
Experiment [3] shares this target. The note with it: at 10 µM.
The target of experiment [4] is Tyrosine-protein kinase Fyn (Homo sapiens) (UniProt P06241). The settings on record: at 1 µM.
For experiment [5] the target is unchanged. The settings on record: at 10 µM.
Experiment [6] has as its target T1, Mitogen-activated protein kinase kinase kinase kinase 2 (Homo sapiens) (UniProt Q12851).
T1 sequence (whole entry): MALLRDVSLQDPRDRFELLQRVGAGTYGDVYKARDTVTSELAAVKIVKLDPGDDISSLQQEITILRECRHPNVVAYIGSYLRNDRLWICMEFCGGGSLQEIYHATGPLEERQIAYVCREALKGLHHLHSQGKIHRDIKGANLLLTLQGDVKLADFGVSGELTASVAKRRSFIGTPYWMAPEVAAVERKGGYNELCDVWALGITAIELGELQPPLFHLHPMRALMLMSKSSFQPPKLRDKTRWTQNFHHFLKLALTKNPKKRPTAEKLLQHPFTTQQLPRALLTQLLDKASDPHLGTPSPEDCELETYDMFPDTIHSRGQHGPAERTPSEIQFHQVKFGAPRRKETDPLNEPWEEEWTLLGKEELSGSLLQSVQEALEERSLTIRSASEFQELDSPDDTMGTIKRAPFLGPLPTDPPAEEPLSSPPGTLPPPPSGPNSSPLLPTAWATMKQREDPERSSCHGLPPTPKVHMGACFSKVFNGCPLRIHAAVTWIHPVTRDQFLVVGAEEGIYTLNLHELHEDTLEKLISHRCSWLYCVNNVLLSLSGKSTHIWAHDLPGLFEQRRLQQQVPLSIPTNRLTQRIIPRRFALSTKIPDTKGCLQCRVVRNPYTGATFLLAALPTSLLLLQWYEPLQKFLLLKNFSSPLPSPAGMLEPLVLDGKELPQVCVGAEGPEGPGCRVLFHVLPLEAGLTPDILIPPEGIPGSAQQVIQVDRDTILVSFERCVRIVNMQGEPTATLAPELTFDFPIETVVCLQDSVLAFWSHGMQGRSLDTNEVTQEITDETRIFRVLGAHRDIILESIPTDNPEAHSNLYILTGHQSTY
The settings on record: at 1 µM.

The target of experiment [7] is T1, Mitogen-activated protein kinase kinase kinase kinase 2 (Homo sapiens). The note with it: at 10 µM.
The target of experiment [8] is G protein-coupled receptor kinase 5 (Homo sapiens) (UniProt P34947). The settings on record: at 10 µM.
The target in experiment [9] is G protein-coupled receptor kinase 6 (Homo sapiens) (UniProt P43250). The note with it: at 10 µM.
Experiment [10] concerns the target T2, Rhodopsin kinase GRK7 (Homo sapiens) (UniProt Q8WTQ7).
T2 sequence (whole entry): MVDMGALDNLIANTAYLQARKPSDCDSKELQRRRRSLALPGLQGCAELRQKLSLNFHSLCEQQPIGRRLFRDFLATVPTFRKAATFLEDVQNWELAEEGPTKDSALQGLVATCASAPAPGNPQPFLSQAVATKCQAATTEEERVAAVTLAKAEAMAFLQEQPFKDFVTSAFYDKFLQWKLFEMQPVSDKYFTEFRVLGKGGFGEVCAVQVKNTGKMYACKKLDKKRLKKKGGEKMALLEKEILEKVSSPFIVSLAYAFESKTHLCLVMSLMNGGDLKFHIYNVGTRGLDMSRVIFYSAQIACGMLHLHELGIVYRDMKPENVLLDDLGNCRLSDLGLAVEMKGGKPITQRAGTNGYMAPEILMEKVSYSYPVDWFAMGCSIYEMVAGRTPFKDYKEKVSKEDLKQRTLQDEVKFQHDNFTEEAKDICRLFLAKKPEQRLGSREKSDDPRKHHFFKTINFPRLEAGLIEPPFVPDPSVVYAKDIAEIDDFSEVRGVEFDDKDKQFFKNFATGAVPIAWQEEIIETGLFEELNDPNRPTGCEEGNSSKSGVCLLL
The settings on record: at 1 µM.

Experiment [11] has as its target T2, Rhodopsin kinase GRK7 (Homo sapiens). The note with it: at 10 µM.
Experiment [12] has as its target Glycogen synthase kinase-3 beta (Homo sapiens) (UniProt P49841). The note with it: at 1 µM.
For experiment [13] the target is unchanged. The settings on record: at 10 µM.
For experiment [14], the target named is Homeodomain-interacting protein kinase 2 (Homo sapiens) (UniProt Q9H2X6). The note with it: at 1 µM.
For experiment [15] the target is unchanged. The settings on record: at 10 µM.
In experiment [16] the target is Homeodomain-interacting protein kinase 3 (Homo sapiens) (UniProt Q9H422). The settings on record: at 1 µM.
The target in experiment [17] is Glycogen synthase kinase-3 alpha (Homo sapiens) (UniProt P49840). The settings on record: at 10 µM.
Experiment [18] addresses Homeodomain-interacting protein kinase 1 (Homo sapiens) (UniProt Q86Z02). The settings on record: at 1 µM.
For experiment [19] the target is unchanged. The note with it: at 10 µM.
Experiment [20] deals with Glycogen synthase kinase-3 alpha (Homo sapiens) (UniProt P49840). The note with it: at 1 µM.

Chain of Macrophage colony-stimulating factor 1 receptor (Homo sapiens) (P07333 whole entry): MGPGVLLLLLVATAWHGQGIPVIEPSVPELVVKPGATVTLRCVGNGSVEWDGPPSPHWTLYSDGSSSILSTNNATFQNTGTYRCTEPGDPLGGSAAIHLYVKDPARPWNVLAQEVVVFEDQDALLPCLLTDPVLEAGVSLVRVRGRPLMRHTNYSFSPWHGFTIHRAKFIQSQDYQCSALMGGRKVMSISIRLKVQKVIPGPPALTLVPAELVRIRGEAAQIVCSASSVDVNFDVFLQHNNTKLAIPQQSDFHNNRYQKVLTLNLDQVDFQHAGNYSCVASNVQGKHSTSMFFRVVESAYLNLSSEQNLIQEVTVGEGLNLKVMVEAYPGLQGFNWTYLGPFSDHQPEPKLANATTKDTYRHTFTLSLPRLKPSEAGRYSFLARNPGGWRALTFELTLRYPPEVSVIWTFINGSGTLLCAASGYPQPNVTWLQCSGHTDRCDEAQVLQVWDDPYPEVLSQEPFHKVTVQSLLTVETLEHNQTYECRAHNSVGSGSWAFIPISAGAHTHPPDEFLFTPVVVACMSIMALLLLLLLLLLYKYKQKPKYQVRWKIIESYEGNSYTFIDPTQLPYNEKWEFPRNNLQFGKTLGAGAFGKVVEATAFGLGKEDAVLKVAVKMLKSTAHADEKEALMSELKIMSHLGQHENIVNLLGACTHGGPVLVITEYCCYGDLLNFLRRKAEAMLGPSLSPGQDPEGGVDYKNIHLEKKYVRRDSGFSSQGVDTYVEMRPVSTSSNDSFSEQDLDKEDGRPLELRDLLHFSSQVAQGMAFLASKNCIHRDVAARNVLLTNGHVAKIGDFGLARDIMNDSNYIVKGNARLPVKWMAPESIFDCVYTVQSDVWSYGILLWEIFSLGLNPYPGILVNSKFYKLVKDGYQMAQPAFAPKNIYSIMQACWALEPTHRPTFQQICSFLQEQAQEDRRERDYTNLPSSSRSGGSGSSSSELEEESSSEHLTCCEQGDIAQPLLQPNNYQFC
Chain of G protein-coupled receptor kinase 6 (Homo sapiens) (P43250 whole entry, looked up): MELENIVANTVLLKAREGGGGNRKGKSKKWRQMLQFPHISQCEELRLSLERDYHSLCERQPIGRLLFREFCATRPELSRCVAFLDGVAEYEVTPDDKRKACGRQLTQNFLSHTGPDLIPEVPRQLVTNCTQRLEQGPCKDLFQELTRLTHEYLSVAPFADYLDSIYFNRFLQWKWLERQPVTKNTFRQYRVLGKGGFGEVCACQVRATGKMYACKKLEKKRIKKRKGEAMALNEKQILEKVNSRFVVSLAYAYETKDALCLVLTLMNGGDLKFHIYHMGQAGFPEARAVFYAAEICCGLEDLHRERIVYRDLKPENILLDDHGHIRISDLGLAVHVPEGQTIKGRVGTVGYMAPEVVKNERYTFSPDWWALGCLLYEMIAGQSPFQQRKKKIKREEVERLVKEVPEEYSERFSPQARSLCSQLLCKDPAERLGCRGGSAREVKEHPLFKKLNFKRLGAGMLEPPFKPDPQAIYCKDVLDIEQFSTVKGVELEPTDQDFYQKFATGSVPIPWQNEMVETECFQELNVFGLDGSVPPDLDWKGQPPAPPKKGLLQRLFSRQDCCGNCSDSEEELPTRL
Chain of Homeodomain-interacting protein kinase 1 (Homo sapiens) (Q86Z02 whole entry, looked up): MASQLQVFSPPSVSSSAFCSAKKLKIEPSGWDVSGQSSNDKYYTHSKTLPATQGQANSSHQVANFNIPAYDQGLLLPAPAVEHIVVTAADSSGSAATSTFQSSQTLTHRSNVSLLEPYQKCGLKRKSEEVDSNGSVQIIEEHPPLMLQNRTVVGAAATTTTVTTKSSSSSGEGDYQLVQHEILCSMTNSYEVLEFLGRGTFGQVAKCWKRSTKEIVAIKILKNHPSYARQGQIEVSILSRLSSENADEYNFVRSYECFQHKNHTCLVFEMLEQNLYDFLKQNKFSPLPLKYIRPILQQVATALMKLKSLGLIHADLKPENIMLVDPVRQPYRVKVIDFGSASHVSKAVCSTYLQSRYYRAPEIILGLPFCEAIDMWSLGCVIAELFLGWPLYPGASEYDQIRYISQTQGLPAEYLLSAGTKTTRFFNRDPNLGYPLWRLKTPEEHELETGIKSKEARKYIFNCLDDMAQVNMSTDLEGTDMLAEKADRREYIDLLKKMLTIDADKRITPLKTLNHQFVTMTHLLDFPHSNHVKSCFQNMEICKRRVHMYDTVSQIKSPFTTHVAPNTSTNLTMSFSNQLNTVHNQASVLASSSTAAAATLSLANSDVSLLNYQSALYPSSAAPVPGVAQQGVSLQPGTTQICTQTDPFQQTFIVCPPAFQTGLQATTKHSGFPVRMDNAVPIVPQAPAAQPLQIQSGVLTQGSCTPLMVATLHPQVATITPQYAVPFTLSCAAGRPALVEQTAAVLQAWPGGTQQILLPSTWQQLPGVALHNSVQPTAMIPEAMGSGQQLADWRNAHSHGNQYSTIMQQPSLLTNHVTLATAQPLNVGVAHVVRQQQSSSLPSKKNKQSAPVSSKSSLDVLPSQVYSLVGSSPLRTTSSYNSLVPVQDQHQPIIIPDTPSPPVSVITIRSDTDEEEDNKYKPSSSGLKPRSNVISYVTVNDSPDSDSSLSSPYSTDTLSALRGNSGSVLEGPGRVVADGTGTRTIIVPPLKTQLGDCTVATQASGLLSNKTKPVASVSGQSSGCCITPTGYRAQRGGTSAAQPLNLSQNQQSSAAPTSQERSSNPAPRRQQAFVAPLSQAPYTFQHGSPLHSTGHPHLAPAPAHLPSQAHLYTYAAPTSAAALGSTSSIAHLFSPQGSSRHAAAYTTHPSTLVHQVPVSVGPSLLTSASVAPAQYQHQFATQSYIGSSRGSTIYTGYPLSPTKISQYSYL
Chain of Glycogen synthase kinase-3 alpha (Homo sapiens) (P49840 2-483 limits assumed): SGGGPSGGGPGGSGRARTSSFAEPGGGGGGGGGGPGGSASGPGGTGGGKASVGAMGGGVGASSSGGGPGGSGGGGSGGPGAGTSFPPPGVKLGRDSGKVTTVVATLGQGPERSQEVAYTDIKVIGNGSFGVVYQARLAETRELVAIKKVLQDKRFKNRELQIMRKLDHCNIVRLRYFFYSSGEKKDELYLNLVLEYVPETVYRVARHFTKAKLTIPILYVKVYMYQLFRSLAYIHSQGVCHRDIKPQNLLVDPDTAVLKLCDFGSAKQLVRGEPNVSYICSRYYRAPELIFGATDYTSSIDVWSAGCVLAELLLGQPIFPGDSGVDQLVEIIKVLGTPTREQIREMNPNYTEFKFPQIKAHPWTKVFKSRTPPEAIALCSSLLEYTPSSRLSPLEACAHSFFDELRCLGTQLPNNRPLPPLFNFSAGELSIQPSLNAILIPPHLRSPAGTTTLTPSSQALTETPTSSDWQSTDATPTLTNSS
Chain of Tyrosine-protein kinase Fyn (Homo sapiens) (P06241 2-537 limits assumed): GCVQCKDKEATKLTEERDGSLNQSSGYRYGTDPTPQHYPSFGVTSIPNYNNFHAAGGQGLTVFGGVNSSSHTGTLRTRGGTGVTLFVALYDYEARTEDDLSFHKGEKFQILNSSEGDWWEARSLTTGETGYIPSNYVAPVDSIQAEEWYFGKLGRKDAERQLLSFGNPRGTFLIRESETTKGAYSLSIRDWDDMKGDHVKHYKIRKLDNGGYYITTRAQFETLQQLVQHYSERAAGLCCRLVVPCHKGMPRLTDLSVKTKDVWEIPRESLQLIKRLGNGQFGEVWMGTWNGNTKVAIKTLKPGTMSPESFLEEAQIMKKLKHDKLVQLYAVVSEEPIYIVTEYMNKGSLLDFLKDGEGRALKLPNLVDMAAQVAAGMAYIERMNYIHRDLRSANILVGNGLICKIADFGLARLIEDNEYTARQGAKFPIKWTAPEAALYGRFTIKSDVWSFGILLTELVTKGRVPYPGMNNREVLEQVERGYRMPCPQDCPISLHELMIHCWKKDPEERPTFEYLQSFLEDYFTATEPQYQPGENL
Chain of G protein-coupled receptor kinase 5 (Homo sapiens) (P34947 whole entry, looked up): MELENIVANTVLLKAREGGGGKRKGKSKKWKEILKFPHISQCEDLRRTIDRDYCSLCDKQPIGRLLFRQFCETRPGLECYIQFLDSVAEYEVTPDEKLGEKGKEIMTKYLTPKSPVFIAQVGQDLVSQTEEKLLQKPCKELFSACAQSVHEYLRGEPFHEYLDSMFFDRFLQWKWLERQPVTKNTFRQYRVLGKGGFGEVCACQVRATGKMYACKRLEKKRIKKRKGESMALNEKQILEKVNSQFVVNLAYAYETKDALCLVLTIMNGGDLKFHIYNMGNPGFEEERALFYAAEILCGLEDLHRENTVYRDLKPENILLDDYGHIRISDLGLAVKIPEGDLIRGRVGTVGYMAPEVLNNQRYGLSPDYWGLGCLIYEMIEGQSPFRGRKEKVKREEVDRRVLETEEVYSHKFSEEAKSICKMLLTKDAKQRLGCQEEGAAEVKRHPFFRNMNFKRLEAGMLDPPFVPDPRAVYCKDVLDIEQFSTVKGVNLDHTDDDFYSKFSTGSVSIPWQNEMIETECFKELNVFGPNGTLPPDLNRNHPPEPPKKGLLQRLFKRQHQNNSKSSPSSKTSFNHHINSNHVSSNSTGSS
Chain of Glycogen synthase kinase-3 beta (Homo sapiens) (P49841 whole entry, looked up): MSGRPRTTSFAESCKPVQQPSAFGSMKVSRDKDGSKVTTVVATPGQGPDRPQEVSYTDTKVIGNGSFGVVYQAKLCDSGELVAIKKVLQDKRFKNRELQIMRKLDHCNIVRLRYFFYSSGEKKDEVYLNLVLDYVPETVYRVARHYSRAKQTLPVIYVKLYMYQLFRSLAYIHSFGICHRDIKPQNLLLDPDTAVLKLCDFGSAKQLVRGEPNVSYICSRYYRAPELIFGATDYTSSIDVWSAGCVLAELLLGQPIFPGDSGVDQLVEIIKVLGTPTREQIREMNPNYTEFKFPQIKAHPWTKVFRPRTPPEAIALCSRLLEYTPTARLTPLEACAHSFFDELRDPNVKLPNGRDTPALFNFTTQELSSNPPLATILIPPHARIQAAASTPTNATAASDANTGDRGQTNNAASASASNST

Regarding `c1ccc(-c2n[nH]c3c2oc2ccccc23)cc1`, the residual activity in [1] amounted to 1%; in experiment [2], 6%; in experiment [3], 1%; in [4], 86%; in experiment [5], 51%; in experiment [6] it was 84%. Further, the residual activity in experiment [7] came out at 30%; in experiment [8], 94%; in experiment [9], 86%; in [10], 95%; in experiment [11], 64%; in [12], 95%. Further, the residual activity in [13] came to 67%; in experiment [14] it was 98%; in [15], 58%; in experiment [16], 92%.
With `COc1cccc(-c2cc(=O)c3ccccc3o2)c1N`, the residual activity turned out to be 80% in [1]; 114% in experiment [2]; 88% in experiment [3]; 93% in experiment [4]; 39% in experiment [5]; 91% in [6]. Moreover, the residual activity in [7] came to 82%; in experiment [8] it was 102%; in [9], 96%; in [10], 96%; in experiment [11], 97%; in experiment [17], 77%. In addition, the residual activity in experiment [12] worked out at 106%; in [13] it was 103%; in experiment [18] it was 112%; in experiment [19], 92%; in experiment [14], 109%; in experiment [15] it was 95%. In addition, the residual activity in [16] was determined as 99%.
With `Nc1ccc2ncnc(NCCc3ccc(Oc4ccccc4)cc3)c2c1`, the residual activity in experiment [1] was 6%; in experiment [2], 72%; in [4], 75%; in [5], 66%; in [6] it was 72%; in experiment [7], 68%. In addition, the residual activity in experiment [8] is 97%; in experiment [9], 95%; in experiment [10], 110%; in [11] it was 88%; in [20], 94%; in experiment [17], 89%. Besides, the residual activity in experiment [12] was found to be 103%; in experiment [13], 119%; in [18], 115%; in experiment [19], 97%; in experiment [14], 77%; in [15], 70%. The residual activity in [16] turned out to be 92%.
In the case of `CC(C)n1cnc2c(NCc3ccccc3)nc(NCCCO)nc21`, the residual activity in experiment [1] was 68%; in experiment [2] it was 101%; in experiment [3], 77%; in experiment [4], 93%; in experiment [5], 1%; in experiment [6], 87%. The residual activity stood at 75% in experiment [7]; 93% in [8]; 87% in [9]; 94% in experiment [10]; 74% in [11]; 105% in experiment [20]. For the same molecule, the residual activity came out at 101% in experiment [17]; 134% in [12]; 114% in [13]; 111% in experiment [18]; 92% in experiment [19]; 100% in [14]. Also, the residual activity came out at 90% in experiment [15] and 96% in [16].
As for `Oc1ccc(Nc2nc(-c3ccc(Cl)cc3)cs2)cc1`, the residual activity worked out at 21% in experiment [1]; 72% in [2]; 43% in [3]; 87% in experiment [4]; 68% in [5]; 97% in experiment [6]. The residual activity in [7] came out at 60%; in experiment [8], 100%; in experiment [9], 102%; in experiment [10], 103%; in experiment [11] it was 103%; in experiment [20], 97%. In addition, the residual activity in [17] came out at 88%; in experiment [12], 131%; in [13], 114%; in experiment [19], 95%; in experiment [14], 92%; in [15], 89%. Moreover, in [16], the residual activity was found to be 105%.
Consider `CC#CC(=O)Nc1cc2c(Nc3ccc(F)c(Cl)c3)ncnc2cn1`, for which the residual activity in experiment [1] amounted to 93%; in experiment [2], 88%; in [3] it was 83%; in [4], 96%; in experiment [5] it was 88%; in [6], 91%. For the same molecule, the residual activity in experiment [7] stood at 84%; in experiment [8], 93%; in [9] it was 83%; in experiment [10], 98%; in experiment [11] it was 76%; in experiment [20] it was 129%. Moreover, the residual activity stood at 125% in experiment [17]; 97% in experiment [12]; 82% in [13]; 98% in experiment [18]; 111% in experiment [19]; 103% in experiment [14]. Further, the values for the residual activity in experiment [15] and in experiment [16] were 103% and 88%, respectively.
On to `O=C1Nc2ccc(Br)cc2/C1=C\c1cc2c([nH]1)CCCC2`, for which the residual activity turned out to be 1% in experiment [1]; 11% in experiment [2]; 3% in experiment [3]; 24% in experiment [6]; 42% in experiment [7]; 100% in experiment [8]. Moreover, the residual activity worked out at 113% in [20]; 122% in [17]; 99% in [19]; 82% in experiment [14]; 97% in experiment [16].

(Values after ChEMBL document CHEMBL2218924, “A broad activity screen in support of a chemogenomic map for kinase signalling research and drug discovery” (Biochem J, 2013).)
